Screens (PubChem)
p53 reactivation: re-activators of mutant p53. AID 504706. Potency, µM (doses to about 92.2 µM), hits mostly activators. H1299 p53-A138V BP100-luciferase reporter, luminescence, 24 h. 0.063% of 320,000 active; further: nearly all actives have a fitted effect of over 45% in size
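H1299 (p53-null), stable ts p53-A138V + BP100-Luc; 1000 cells/well, Opti-MEM/10% FBS; cpd 4 pt, 1:5; 24 h, 37 deg C, 5% CO2; detection reagent 10 min RT; luminescence.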
MCF10A rereplic: induces DNA re-replication in MCF 10a normal breast cells; MCF 10A DNA re-replication, Hoechst nuclear intensity, 48 h; Potency, µM (doses to about 46.1 µM), most hits filed as activators; 2.9% of 350,000 active; AID 624296; further: nearly all actives have a fitted effect of over 50% in size
SW480 rerep: DNA re-replication induction in SW480 cells; 1.8% of 340,000 active; Potency, µM (highest dose often 46.1 µM), usual class: activators; SW480 DNA re-replication, Hoechst DNA content imaging, 48 h; further: nearly all actives have a fitted effect of over 55% in size
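Per well, 250 cells were exposed to pinned compound for 48 hr. Nuclear DNA was visualised with Hoechst (40 min, 37 C) and total object intensity recorded by fluorescence scanning.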
A-T KAP1 phos: potential ataxia-telangiectasia treatments restoring KAP-1 phosphorylation. F2112 A-T fibroblasts, KAP-1 phosphorylation AlphaLISA; neocarzinostatin DNA damage 30 min before lysis. Potency, µM (highest dose often 57.5 µM), usual class: activators. 0.19% of 320,000 active; further: nearly all actives have a fitted effect of over 45% in size
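hTERT-immortalized A-T patient fibroblasts (F2112), 500 cells/well in OPTI-MEM, 1% FBS, got compounds for 60 min, then NCS for 30 min at 37C. Lysates were then assayed for phospho-KAP-1 by AlphaLISA (anti-pKAP1 donor, anti-KAP1 acceptor beads), 6 hr at 25C.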
ELG1 repair inh: blocks ELG1-dependent DNA repair in HEK293T cells. HEK293T ELG1-luciferase reporter, luminescence, 16 h; DNA damage induced by 5-fluorouridine. Potency, µM (series often up to 46.1 µM), hits mostly inhibitors. 2.3% of 330,000 active. AID 504467; further: nearly all actives have a fitted effect of over 55% in size
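5-Fluorouridine DNA damage + compound/DMSO, 2,000 cells/well, 16 h, 37 °C/5% CO2. ONE-Glo, 30 min RT, luminescence. Readout = decrease in reporter signal.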
ELG1 genotoxic: genotoxicity induction in ELG1-luciferase HEK293T cells; HEK293T ELG1-luciferase reporter, luminescence, 16 h; Potency, µM (top dose mostly 46 µM), hits mostly activators; 1.3% of 330,000 active; further: nearly all actives have a fitted effect of over 60% in size
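Genotoxicity was scored as increased ELG1-luciferase reporter signal, measured by ONE-Glo luminescence (30 min, room temperature). Compound or vehicle exposure of the HEK293T reporter cells lasted 16 hr at 37°C.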
Of the large screens only hits and unclear results are named; the others gave an inactive call. A selection: hits, their analogues and other compounds. The true share with any hit is near 7.1%. The call rests on the fitted dose curve; in most records, active means well fitted curve in the direction sought with a large enough effect; inconclusive means small, poorly fitted or top-dose-only effect, or another doubt; inactive means no such curve, though single readings can be large; an effect the other way counts as inactive or inconclusive.

Nc1c(S(=O)(=O)c2ccccc2)c2nc3ccccc3nc2n1Cc1ccco1	MCF10A rereplic inconclusive, SW480 rerep inconclusive, A-T KAP1 phos 22µM
C/C(=N\OC(=O)c1cccc(C)c1)c1sc(-c2ccccc2)nc1C	ELG1 repair inh inconclusive, ELG1 genotoxic 5.8µM
CC(=O)c1cccc(NC(=O)CSc2ccc(-c3sc(C)nc3C)nn2)c1	ELG1 repair inh 23µM
CC(C)c1nnc(NC(=O)c2cccs2)s1	ELG1 repair inh inconclusive, ELG1 genotoxic 4.1µM
CCOc1ccc2[nH]c3c(NCCc4ccc(OC)c(OC)c4)ncnc3c2c1	MCF10A rereplic inconclusive, SW480 rerep inconclusive, ELG1 repair inh 21µM
COc1ccc(-n2c(-c3ccc(Cl)cc3)c[n+]3c2CCCCC3)cc1	ELG1 repair inh 5.8µM
N#CC1=C(N)Oc2cc(O)ccc2C1c1cccs1 (configuration not stated)	none
Cc1ccc(Nc2nc(N3CCOCC3)nc(N3CCOCC3)n2)cc1	ELG1 repair inh inconclusive
Cc1nc(Cc2nnc(SCC(=O)N3CCN(c4ccc(F)cc4)CC3)o2)cs1	none
CC(=O)c1ccc(NC(=O)CSc2nc(Nc3ccccc3)nc(N3CCOCC3)n2)cc1	ELG1 repair inh 5.8µM
Oc1c(C=Nc2ccc(Cl)cn2)sc2ccccc12	ELG1 repair inh inconclusive, ELG1 genotoxic 5.8µM
O=C(CCN1C(=O)C2C3CCC(C3)C2C1=O)Nc1ccc(Br)cc1 (configuration not stated)	SW480 rerep 12µM
O=C1CC2(CCCC2)C(=O)N1c1ccc(S(=O)(=O)NCC2CC2)cc1Cl	MCF10A rereplic inconclusive
COc1cc2c(cc1OC)CN(c1nc(-c3cccnc3)nc3ccccc13)CC2	MCF10A rereplic inconclusive, ELG1 repair inh 9.2µM
CCN(CC(=O)NCc1ccc(Cl)cc1)C(=O)c1ccc(C#N)cc1	SW480 rerep inconclusive
COc1cccc(NC(=O)CN(C)C(=O)CC(NC(=O)c2ccccc2Cl)c2ccccc2)c1 (configuration not stated)	none
CC1(c2ccc3c(c2)OCCCO3)NC(=O)N(CC(=O)Nc2cccc(C#N)c2)C1=O (configuration not stated)	ELG1 repair inh inconclusive
OC(COc1ccc(F)cc1Cl)CN1CCC(Cc2ccccc2)CC1 (configuration not stated)	SW480 rerep inconclusive, A-T KAP1 phos 3.5µM, ELG1 repair inh inconclusive
N#CCC(=O)Nc1ccc(C(=O)OCC(=O)NC(=O)NCc2ccco2)cc1	none
Cc1nc2ccccc2n1CC(=O)NC(C)C1CC2CCC1C2 (configuration not stated)	MCF10A rereplic inconclusive, ELG1 repair inh 5.17µM
C=CCn1c(=NC(=O)c2sc3ccccc3c2Cl)sc2cc(S(N)(=O)=O)ccc21	SW480 rerep inconclusive
COc1cccc(COC(=O)C2CCN(S(=O)(=O)c3ccc(C)cc3C)CC2)c1OC	none
COc1cccc(NC(=O)CCC2CCN(C(=O)C3CC=CCC3)CC2)c1 (configuration not stated)	SW480 rerep inconclusive
CN(c1ccc(C(=O)N2CCN(Cc3ccccc3)CC2)cc1)S(=O)(=O)c1ccccc1	ELG1 repair inh inconclusive
COc1ccccc1Cn1c(/C=C/c2ccccc2)nc2ccccc21	p53 reactivation inconclusive, MCF10A rereplic inconclusive, SW480 rerep inconclusive, ELG1 repair inh inconclusive
Cc1ccc(NC(=O)CSc2nn(-c3ccccc3)c(=S)s2)cc1S(=O)(=O)N(C)C	ELG1 repair inh 23.1µM
CCc1ccc(-n2nc3cc(C)c(N)cc3n2)cc1	MCF10A rereplic inconclusive, SW480 rerep inconclusive, ELG1 repair inh inconclusive, ELG1 genotoxic 0.41µM (no result: p53 reactivation)
Cc1ccccc1NC(=O)c1cccc2nc3ccccc3nc12	MCF10A rereplic inconclusive, SW480 rerep 18µM, ELG1 repair inh inconclusive
COc1ccc(C(=O)NCCCNC(=O)c2cnccn2)cc1Br	none
COc1ccc(-c2oc(=O)c3cc(OC)c(OC)cc3c2C#CC2(O)CCCCC2)cc1	MCF10A rereplic 2.06µM, ELG1 repair inh inconclusive, ELG1 genotoxic inconclusive
COc1ccc(OC)c(N(CC(=O)Nc2ccccc2)S(=O)(=O)c2ccccc2)c1	none
CC(=Nc1ccc(C)cc1)c1sc2ccccc2c1O	ELG1 repair inh inconclusive, ELG1 genotoxic 0.731µM
COc1ccc(/C=C/C(=O)Nc2ccc(OC)nc2)cc1	none
CCCCn1cnc2c(SCc3ccc(Br)cc3)nc(N)nc21	MCF10A rereplic inconclusive (no result: p53 reactivation, A-T KAP1 phos, ELG1 repair inh, ELG1 genotoxic)
Cc1ccccc1OCC(=O)Nc1nc2ccccc2[nH]1	ELG1 repair inh inconclusive
CCn1c(CCl)nc2cc(S(=O)(=O)N3CCOCC3)ccc21	MCF10A rereplic inconclusive, SW480 rerep 14.6µM, ELG1 repair inh inconclusive
CCCCN(Cc1nc2ccccc2c(=O)[nH]1)C(=O)CN1C(=O)NC2(CCCCC2)C1=O	none
O=[N+]([O-])c1cccc(/C=C/c2ccccn2)c1	ELG1 repair inh inconclusive
Cc1cc(Cl)ccc1N=c1ssnc1Cl	MCF10A rereplic inconclusive, ELG1 repair inh 16µM (no result: A-T KAP1 phos)
C/C(=N\NC(=O)C(C)Oc1ccc([N+](=O)[O-])cc1)c1ccccn1 (configuration not stated)	MCF10A rereplic 15µM, SW480 rerep 6.5µM, ELG1 repair inh inconclusive
O=C(NCCOc1ccc2ccccc2c1)c1cncc(Br)c1	none
Cc1cccc(-c2cc3nc(-c4ccccc4)cc(N4CCC5(CC4)OCCO5)n3n2)c1	SW480 rerep inconclusive, ELG1 repair inh inconclusive
CN(CC(=O)Nc1ccc(F)c(F)c1F)C(=O)CC1CCCCC1	none
Cc1cc2c(cc(C(=O)OCC(=O)NC3CCCCC3)n2C)o1	MCF10A rereplic 26µM, SW480 rerep inconclusive (no result: p53 reactivation, A-T KAP1 phos, ELG1 repair inh, ELG1 genotoxic)
COc1cccc(N(C)C(=S)Oc2ccc3c(c2)CCCC3)n1	none (no result: p53 reactivation, A-T KAP1 phos, ELG1 repair inh, ELG1 genotoxic)
O=C(O)/C=C/C(=O)Nc1ccc(Oc2ccccc2)cc1	none
COc1ccc(Nc2nc(C)nc3c2nnn3Cc2ccccc2Cl)c(OC)c1	MCF10A rereplic 3.3µM (no result: p53 reactivation)
